The other results are listed elsewhere or left out. The hit rate among all sequences tested is not known here.
Molecular target: furin, P09958
Assay: furin cleavage Z-score vs untreated control; higher = more cleavage, active = 3.5 or more, inactive = 1 or less, 8 variable residues between constant flanks
Summary of the method: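 Reactions of 0.01 ml ran for 7.5, 15 or 30 min in 50 mM HEPES pH 7.5 with CaCl2 and NaCl, at 1:10 enzyme:substrate. In them, purified furin acted on bead-held 8-mer peptides fused to a cDNA oligonucleotide. The cleavage Z-score was obtained by lowess-adjusting log sequencing counts of released DNA against furin-free reactions and scaling by median absolute deviation.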

Chain of furin, P09958 (P09958 whole entry): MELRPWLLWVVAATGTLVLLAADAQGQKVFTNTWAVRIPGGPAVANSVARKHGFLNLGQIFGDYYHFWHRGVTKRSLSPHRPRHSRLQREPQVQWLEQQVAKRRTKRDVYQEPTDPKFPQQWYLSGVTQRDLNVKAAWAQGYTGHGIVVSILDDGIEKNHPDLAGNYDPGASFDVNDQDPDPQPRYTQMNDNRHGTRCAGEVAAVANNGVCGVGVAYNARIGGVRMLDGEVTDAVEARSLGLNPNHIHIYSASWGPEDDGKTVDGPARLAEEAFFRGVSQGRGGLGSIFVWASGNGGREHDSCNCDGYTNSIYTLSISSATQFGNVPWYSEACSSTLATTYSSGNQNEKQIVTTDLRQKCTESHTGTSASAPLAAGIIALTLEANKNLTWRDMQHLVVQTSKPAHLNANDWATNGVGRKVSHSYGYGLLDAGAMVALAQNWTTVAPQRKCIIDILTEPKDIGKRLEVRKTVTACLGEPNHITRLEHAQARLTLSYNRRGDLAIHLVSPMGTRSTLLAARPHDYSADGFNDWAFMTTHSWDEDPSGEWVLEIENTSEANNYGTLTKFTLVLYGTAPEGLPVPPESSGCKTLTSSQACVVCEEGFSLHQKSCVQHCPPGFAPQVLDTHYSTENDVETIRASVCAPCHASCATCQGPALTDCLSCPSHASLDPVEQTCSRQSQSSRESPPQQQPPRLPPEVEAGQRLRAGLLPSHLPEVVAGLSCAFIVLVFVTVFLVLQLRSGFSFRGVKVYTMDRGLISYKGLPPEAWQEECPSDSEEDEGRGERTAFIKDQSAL

| Sequence | furin cleavage Z-score (7.5 min) | furin cleavage Z-score (15 min) | furin cleavage Z-score (30 min) |
| --- | --- | --- | --- |
| CAVPCCSMSYAGNASASA [HC2019] | -0.257 (inactive) | 0.638 (inactive) | 1.91 |
| CAEQTTPCSGAGNASASA [HC1982] | -1.3 (inactive) | -0.293 (inactive) | 0.257 (inactive) |
| CASPLLLTTTAGNASASA [HC492] | -0.516 (inactive) | -0.474 (inactive) | -1.67 (inactive) |
| CAESVVCCSMAGNASASA [HC2137] | -0.35 (inactive) | -0.242 (inactive) | -0.275 (inactive) |
| CAEEEVPCHRAGNASASA [HC2452] | -0.0801 (inactive) | -0.749 (inactive) | -0.159 (inactive) |
| CADAVILLMCAGNASASA [HC596] | -0.491 (inactive) | 1.35 | 0.744 (inactive) |
| CAREKRSEYSAGNASASA [FS-1852] | 3.09 | 3.81 (active) | 3.2 |
| CAREKRLLYSAGNASASA [FS-3218] | -0.25 (inactive) | 0.302 (inactive) | -0.105 (inactive) |
| CALLCRHKRKAGNASASA [FS-1359] | 7.93 (active) | 9.24 (active) | 8.25 (active) |
| CAIEFRHKRKAGNASASA [FS-1535] | -1.35 (inactive) | 1.39 | 3.89 (active) |
| CARGPRGKGKAGNASASA [FS-1893] | -0.459 (inactive) | -0.333 (inactive) | -2.1 (inactive) |
| CATIMAKNEVAGNASASA [HC1439] | 1.57 | 1.43 | 0.513 (inactive) |
| CAKFHRNRRVAGNASASA [FS-38] | 1.89 | 4.04 (active) | 2.3 |
| CAMGGNITRVAGNASASA [HC1279] | -0.69 (inactive) | 2.32 | 0.434 (inactive) |
| CAYGGRNRRVAGNASASA [FS-151] | 2 | 3.67 (active) | 4.5 (active) |
| CAEVVASTWVAGNASASA [HC121] | 1.23 | 1.63 | -0.233 (inactive) |
| CAVPCVREGNAGNASASA [HC274] | -0.737 (inactive) | -0.519 (inactive) | -1.84 (inactive) |
| CARLPRATGNAGNASASA [FS-2571] | 5 (active) | 5.67 (active) | 4.58 (active) |
| CARLRRMNGNAGNASASA [FS-2994] | -0.28 (inactive) | -1.18 (inactive) | -0.557 (inactive) |
| CARLARTCGRAGNASASA [FS-2985] | -1.25 (inactive) | 0.197 (inactive) | -0.432 (inactive) |
| CARLPRDCTRAGNASASA [FS-1742] | 5.34 (active) | 4.96 (active) | 5.25 (active) |
| CAGVNYATGNAGNASASA [HC241] | 1.48 | 0.396 (inactive) | -0.36 (inactive) |
| CAWREVPCHRAGNASASA [HC2428] | 0.368 (inactive) | 0.114 (inactive) | 0.301 (inactive) |

| Sequence | furin cleavage Z-score (7.5 min) | furin cleavage Z-score (15 min) | furin cleavage Z-score (30 min) |
| --- | --- | --- | --- |
| CAVVCCCMSYAGNASASA [HC114] | -0.592 (inactive) | -1.78 (inactive) | -0.879 (inactive) |
| CAENLPYLVAAGNASASA [HC951] | 0.645 (inactive) | -0.626 (inactive) | -0.719 (inactive) |
| CARKRKKKEEAGNASASA [FS-2697] | 0.247 (inactive) | -0.542 (inactive) | 0.0983 (inactive) |
| CARKRRHHKEAGNASASA [FS-2699] | 2.57 | 3.84 (active) | 4.3 (active) |
| CARKRRAAIPAGNASASA [FS-2970] | 8.75 (active) | 10.1 (active) | 9.65 (active) |
| CARKRRGYSEAGNASASA [FS-2566] | 2.94 | 5.38 (active) | 4.72 (active) |
| CARKRRMQEEAGNASASA [FS-2349] | 1.31 | 4.08 (active) | 2.78 |
| CARKNRSRIPAGNASASA [FS-1732] | 0.169 (inactive) | -0.807 (inactive) | 1.17 |
| CAITTGSPITAGNASASA [HC803] | -2.76 (inactive) | 0.166 (inactive) | -2.04 (inactive) |
| CAHGVRVLEDAGNASASA [HC237] | -1.85 (inactive) | 0.0719 (inactive) | -1.67 (inactive) |
| CATLPCSGSWAGNASASA [HC1845] | -0.596 (inactive) | -0.261 (inactive) | -1.28 (inactive) |
| CAAFASRGNHAGNASASA [HC1121] | -0.112 (inactive) | -1.64 (inactive) | -2.06 (inactive) |
| CARKRRHAKPAGNASASA [FS-1906] | 10.5 (active) | 11.1 (active) | 8.48 (active) |
| CARGNHVSPTAGNASASA [HC1123] | 1.1 | 1.54 | 0.545 (inactive) |
| CAEVPCHRPKAGNASASA [HC2414] | -1.63 (inactive) | 0.536 (inactive) | -0.415 (inactive) |
| CAVVCCSMQYAGNASASA [HC2082] | 1.92 | 0.703 (inactive) | 0.648 (inactive) |
| CAGGAYDIIIAGNASASA [HC814] | -2.09 (inactive) | -0.697 (inactive) | -1.96 (inactive) |
| CAGERRRRRAAGNASASA [FS-996] | 8.97 (active) | 8.15 (active) | 6.93 (active) |
| CAPAPPRRRAAGNASASA [FS-1041] | -0.128 (inactive) | 0.595 (inactive) | -0.381 (inactive) |
| CAGERGFFYTAGNASASA [EK5] | -1.92 (inactive) | -1.21 (inactive) | -0.932 (inactive) |
| CAGAQRRRRAAGNASASA [FS-1524] | 6.18 (active) | 4.18 (active) | 4.18 (active) |
| CAGAGAGAGAAGNASASA [NE4] | -0.934 (inactive) | -0.739 (inactive) | -0.847 (inactive) |
| CAHHQRRRRAAGNASASA [FS-907] | 7.96 (active) | 6.66 (active) | 6.29 (active) |

Source: the supplement of paper PMC3545927
